Laboratory results reported in PubChem BioAssay (Tox21).
Results filed as inconclusive are left out. Where a call stands in place of a potency, no number is given. The source made the active and inactive calls. Calls follow the shape of the dose curve; as a rule, active = well fitted curve in the direction sought with a large enough effect in the repeat runs; inconclusive = weak or mixed curves; inactive = no such curve, though single readings can be large; an effect the other way counts as inactive or inconclusive.

Test system: not listed separately
Experiment: qHTS assay to identify aromatase inhibitors - cell viability counter screen (AID 743084);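 also: cells stimulated with testosterone during compound exposure; nearly all actives have a fitted effect of over 55% in size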
Conditions: MCF-7 aro ERE viability, CellTiter-Fluor, 24 h; series mostly up to 70.3 µM

| SMILES | outcome |
| --- | --- |
| O=C(O)Cc1ccccc1Oc1ccc(Cl)cc1Cl | inactive |
| CC(=O)OCC(=O)[C@@]1(O)CC[C@H]2[C@@H]3CCC4=CC(=O)C=C[C@]4(C)[C@H]3[C@@H](O)C[C@@]21C | inactive |
| NNC(=O)CCCCC(=O)NN | inactive |

Biological target: Aryl hydrocarbon receptor (Homo sapiens) (UniProt P35869)
Sequence (P35869 whole entry, looked up): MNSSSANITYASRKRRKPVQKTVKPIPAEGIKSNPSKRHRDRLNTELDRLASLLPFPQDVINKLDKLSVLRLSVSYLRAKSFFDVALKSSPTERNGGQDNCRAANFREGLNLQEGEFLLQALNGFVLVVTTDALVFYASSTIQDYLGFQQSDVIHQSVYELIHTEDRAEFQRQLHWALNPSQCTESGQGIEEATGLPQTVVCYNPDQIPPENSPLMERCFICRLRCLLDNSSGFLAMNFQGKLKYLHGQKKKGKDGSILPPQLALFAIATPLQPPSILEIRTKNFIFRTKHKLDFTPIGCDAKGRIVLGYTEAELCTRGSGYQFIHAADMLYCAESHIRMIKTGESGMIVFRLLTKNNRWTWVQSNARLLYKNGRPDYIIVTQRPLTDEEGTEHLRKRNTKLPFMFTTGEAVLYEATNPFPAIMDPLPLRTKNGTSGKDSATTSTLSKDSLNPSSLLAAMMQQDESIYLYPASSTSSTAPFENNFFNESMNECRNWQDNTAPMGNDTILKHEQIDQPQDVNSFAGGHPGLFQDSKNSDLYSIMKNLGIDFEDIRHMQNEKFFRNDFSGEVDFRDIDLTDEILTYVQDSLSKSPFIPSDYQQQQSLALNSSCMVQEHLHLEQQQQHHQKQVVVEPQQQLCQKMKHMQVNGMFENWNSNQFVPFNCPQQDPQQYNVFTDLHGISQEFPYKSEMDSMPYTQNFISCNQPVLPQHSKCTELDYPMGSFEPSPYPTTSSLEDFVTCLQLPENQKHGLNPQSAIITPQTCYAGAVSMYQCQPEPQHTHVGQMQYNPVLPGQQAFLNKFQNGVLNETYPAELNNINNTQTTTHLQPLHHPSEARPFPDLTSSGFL
Experiment: qHTS assay to identify small molecule that activate the aryl hydrocarbon receptor (AhR) signaling pathway (AID 743085);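 also: HG2L7.5c1 human HepG2 liver cells with stably integrated DRE-driven firefly reporter; nearly all actives have a fitted effect of over 15% in size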
Conditions: HepG2 AhR-luc (HG2L7.5c1), luciferase, 24 h; series mostly up to 70.3 µM
Outline: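 Luminescence read-out: ONE-Glo reagent, 30 min at room temperature, in HG2L7.5c1 HepG2 reporter cells treated 24 h at 37C. Viability was measured beforehand by CellTiter-Fluor fluorescence after 30 min at 37C.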

| SMILES | Potency |
| --- | --- |
| CC(C)CC(O)Cc1ccccc1 (stereo not given) | inactive |
| CC(CN1CC(=O)NC(=O)C1)N1CC(=O)NC(=O)C1 (stereo not given) | inactive |
| CC(C)(C)NCC(O)COc1cccc2c1CCC(=O)N2 (stereo not given) | inactive |
| CN(C)CCc1c[nH]c2ccc(C[C@H]3COC(=O)N3)cc12 | inactive |
| CCC(C)(C)C | inactive |
| COC(=O)/C=C(\C)CCC=C(C)C | inactive |
| Cc1ccc(O)c(C(=O)c2ccccc2)c1 | inactive |
| N#CC1(N)CCCCC1 | inactive |
| CCc1ccc(CC)cc1 | inactive |
| CCO[Si](CC(C)C)(OCC)OCC | inactive |
| C=CC(=O)OCCOCCOCC | inactive |
| O=C1CC2(CCCC2)CC(=O)N1CCNCC1COc2ccccc2O1 (stereo not given) | inactive |
